# Laboratory results published in PubChem BioAssay AID1159580 (chemical genetic matrix, 2015).
# Hit rate of the full screen: of about 5,500 compounds, about 2,000 (36%) were called active. Inconclusive results (about 18%) are left out. The list shows a part of the results. Values without a mark were called inactive. Cut-off read from the data, not from the text of the source: active = normalized growth mostly below about 0.91 (no sharp cut-off); inconclusive = no clear call, values can overlap the other calls; inactive = mostly above about 0.92.
# Assay: chemical genetic growth profiling, strain panel (AID 1159580);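 note: tested at 20 µM; growth read once vehicle control cultures reached saturation at 30 °C; 1 = growth at the plate median or of vehicle wells; lower values mean less growth of the strain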
# Settings: growth OD
smiles,measurement,setting,value
C=C(C)c1cc2cc(C(C)=O)c(O)cc2o1,normalized growth,"S. cerevisiae deletion strains, locus YJL187C, strain SWE1, hits give low values",0.994
same,normalized growth,"S. cerevisiae deletion strains, locus YJR066W, strain TOR1, hits give low values",0.886
same,normalized growth,"S. cerevisiae deletion strains, locus YKL009W, strain mrt4, hits give low values",0.939
same,normalized growth,"S. cerevisiae deletion strains, locus YKL068W, hits give low values",0.934 (active)
same,normalized growth,"S. cerevisiae deletion strains, locus YKL085W, strain MDH1 (second series), hits give low values",0.918 (active)
same,normalized growth,"S. cerevisiae deletion strains, locus YKL085W, strain MDH1, hits give low values",0.918 (active)
same,normalized growth,"S. cerevisiae deletion strains, locus YKL160W, strain elf1, hits give low values",0.92
same,normalized growth,"S. cerevisiae deletion strains, locus YKL190W, strain CNB1, hits give low values",0.954
same,normalized growth,"S. cerevisiae deletion strains, locus YKR001C, strain vps1, hits give low values",0.932
same,normalized growth,"S. cerevisiae deletion strains, locus YKR026C, strain gcn3, hits give low values",0.966
same,normalized growth,"S. cerevisiae deletion strains, locus YKR091W, strain srl3, hits give low values",0.979
same,normalized growth,"S. cerevisiae deletion strains, locus YLL001W, strain dnm1, hits give low values",0.916
same,normalized growth,"S. cerevisiae deletion strains, locus YLL026W, hits give low values",0.977
same,normalized growth,"S. cerevisiae deletion strains, locus YLL041C, strain sdh2, hits give low values",0.97
same,normalized growth,"S. cerevisiae deletion strains, locus YLR027C, strain aat2, hits give low values",0.964
same,normalized growth,"S. cerevisiae deletion strains, locus YLR039C, strain RIC1, hits give low values",0.831
same,normalized growth,"S. cerevisiae deletion strains, locus YLR058C, strain SHM2, hits give low values",0.948
same,normalized growth,"S. cerevisiae deletion strains, locus YLR102C, strain apc9, hits give low values",0.931
same,normalized growth,"S. cerevisiae deletion strains, locus YLR113W, strain HOG1, hits give low values",0.834 (active)
same,normalized growth,"S. cerevisiae deletion strains, locus YLR221C, strain rsa3, hits give low values",0.975
same,normalized growth,"S. cerevisiae deletion strains, locus YLR258W, strain gsy2, hits give low values",0.932
same,normalized growth,"S. cerevisiae deletion strains, locus YLR262C, strain YPT6 (second series), hits give low values",0.834 (active)
same,normalized growth,"S. cerevisiae deletion strains, locus YLR268W, strain sec22, hits give low values",0.945
same,normalized growth,"S. cerevisiae deletion strains, locus YLR320W, strain mms22, hits give low values",0.908
same,normalized growth,"S. cerevisiae deletion strains, locus YLR342W, strain FKS1 (second series), hits give low values",0.894
same,normalized growth,"S. cerevisiae deletion strains, locus YLR342W, strain FKS1, hits give low values",0.978
same,normalized growth,"S. cerevisiae deletion strains, locus YLR357W, strain rsc2, hits give low values",1.01
same,normalized growth,"S. cerevisiae deletion strains, locus YLR370C, strain arc18, hits give low values",0.971
same,normalized growth,"S. cerevisiae deletion strains, locus YLR371W, strain rom2, hits give low values",0.776 (active)
same,normalized growth,"S. cerevisiae deletion strains, locus YLR384C, strain iki3, hits give low values",0.977
same,normalized growth,"S. cerevisiae deletion strains, locus YLR418C, strain cdc73, hits give low values",0.861
same,normalized growth,"S. cerevisiae deletion strains, locus YML016C, strain PPZ1, hits give low values",0.906 (active)
same,normalized growth,"S. cerevisiae deletion strains, locus YML032C, strain rad52, hits give low values",0.942
same,normalized growth,"S. cerevisiae deletion strains, locus YML120C, strain ndi1, hits give low values",0.932
same,normalized growth,"S. cerevisiae deletion strains, locus YML124C, strain tub3, hits give low values",0.906 (active)
same,normalized growth,"S. cerevisiae deletion strains, locus YMR058W, strain fet3, hits give low values",0.954
same,normalized growth,"S. cerevisiae deletion strains, locus YMR078C, strain ctf18, hits give low values",0.909 (active)
same,normalized growth,"S. cerevisiae deletion strains, locus YMR125W, strain sto1, hits give low values",0.982
same,normalized growth,"S. cerevisiae deletion strains, locus YMR129W, hits give low values",0.966
same,normalized growth,"S. cerevisiae deletion strains, locus YMR205C, strain PFK2, hits give low values",0.906
same,normalized growth,"S. cerevisiae deletion strains, locus YMR223W, strain ubp8, hits give low values",0.967
same,normalized growth,"S. cerevisiae deletion strains, locus YMR231W, strain pep5, hits give low values",0.997
same,normalized growth,"S. cerevisiae deletion strains, locus YMR307W, strain GAS1, hits give low values",0.904
same,normalized growth,"S. cerevisiae deletion strains, locus YNL067W, strain RPL9B, hits give low values",0.986
same,normalized growth,"S. cerevisiae deletion strains, locus YNL071W, strain lat1, hits give low values",0.861 (active)
same,normalized growth,"S. cerevisiae deletion strains, locus YNL128W, strain TEP1, hits give low values",0.928
same,normalized growth,"S. cerevisiae deletion strains, locus YNL183C, strain NPR1, hits give low values",0.889
same,normalized growth,"S. cerevisiae deletion strains, locus YNL209W, strain ssb2, hits give low values",0.967
same,normalized growth,"S. cerevisiae deletion strains, locus YNL233W, strain BNI4, hits give low values",0.952
same,normalized growth,"S. cerevisiae deletion strains, locus YNL248C, strain rpa49, hits give low values",0.956
same,normalized growth,"S. cerevisiae deletion strains, locus YNL250W, strain rad50, hits give low values",0.932
same,normalized growth,"S. cerevisiae deletion strains, locus YNL271C, strain bni1, hits give low values",0.957
same,normalized growth,"S. cerevisiae deletion strains, locus YNL298W, strain CLA4, hits give low values",0.909 (active)
same,normalized growth,"S. cerevisiae deletion strains, locus YNL307C, strain MCK1, hits give low values",0.895 (active)
same,normalized growth,"S. cerevisiae deletion strains, locus YNL322C, strain KRE1 (second series), hits give low values",0.979
same,normalized growth,"S. cerevisiae deletion strains, locus YNR049C, strain mso1, hits give low values",0.976
same,normalized growth,"S. cerevisiae deletion strains, locus YNR052C, strain pop2, hits give low values",0.97
same,normalized growth,"S. cerevisiae deletion strains, locus YOL006C, strain TOP1, hits give low values",0.714
same,normalized growth,"S. cerevisiae deletion strains, locus YOL012C, strain htz1",0.842
same,normalized growth,"S. cerevisiae deletion strains, locus YOL147C, strain pex11, hits give low values",0.923 (active)
same,normalized growth,"S. cerevisiae deletion strains, locus YOR001W, strain rrp6, hits give low values",0.982
same,normalized growth,"S. cerevisiae deletion strains, locus YOR061W, strain CKA2, hits give low values",0.933
same,normalized growth,"S. cerevisiae deletion strains, locus YOR069W, strain VPS5, hits give low values",0.968
same,normalized growth,"S. cerevisiae deletion strains, locus YOR070C, strain gyp1, hits give low values",0.979
same,normalized growth,"S. cerevisiae deletion strains, locus YOR080W, strain dia2, hits give low values",0.984
same,normalized growth,"S. cerevisiae deletion strains, locus YOR083W, strain WHI5, hits give low values",0.929
same,normalized growth,"S. cerevisiae deletion strains, locus YOR106W, strain vam3, hits give low values",0.965
same,normalized growth,"S. cerevisiae deletion strains, locus YOR136W, strain idh2, hits give low values",0.943
same,normalized growth,"S. cerevisiae deletion strains, locus YOR144C, strain elg1, hits give low values",0.936
same,normalized growth,"S. cerevisiae deletion strains, locus YOR184W, strain ser1, hits give low values",0.845 (active)
same,normalized growth,"S. cerevisiae deletion strains, locus YOR231W, strain MKK1, hits give low values",0.93
same,normalized growth,"S. cerevisiae deletion strains, locus YOR265W, strain rbl2, hits give low values",0.96
same,normalized growth,"S. cerevisiae deletion strains, locus YOR270C, strain vph1, hits give low values",0.88
same,normalized growth,"S. cerevisiae deletion strains, locus YOR290C, strain snf2, hits give low values",0.893
same,normalized growth,"S. cerevisiae deletion strains, locus YOR316C, strain cot1, hits give low values",0.913 (active)
same,normalized growth,"S. cerevisiae deletion strains, locus YPL051W, strain arl3, hits give low values",0.917
same,normalized growth,"S. cerevisiae deletion strains, locus YPL078C, strain atp4, hits give low values",0.877 (active)
same,normalized growth,"S. cerevisiae deletion strains, locus YPL106C, strain sse1, hits give low values",0.895
same,normalized growth,"S. cerevisiae deletion strains, locus YPL240C, strain hsp82, hits give low values",0.961
same,normalized growth,"S. cerevisiae deletion strains, locus YPL256C, strain CLN2, hits give low values",0.897
same,normalized growth,"S. cerevisiae deletion strains, locus YPR119W, strain clb2, hits give low values",0.942
same,normalized growth,"S. cerevisiae deletion strains, locus YPR141C, strain kar3, hits give low values",0.906 (active)
same,normalized growth,"S. cerevisiae deletion strains, locus YPR163C, strain tif3, hits give low values",0.976
same,normalized growth,"S. cerevisiae deletion strains, locus YPR167C, strain met16, hits give low values",0.927
same,normalized growth,"S. cerevisiae deletion strains, strain wtn01, hits give low values",0.89 (active)
same,normalized growth,"S. cerevisiae strains, strain wild type, hits give low values",0.929
